PRC2 inh – EZH2 (human) methyltransferase inhibition. AID 651548. PRC2 H3K27 methylation, DELFIA TRF, 1 h. inhibition, % at 12.5 µM. hit rate 0.35% among 57,000. Q15910;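 active means mean inhibition of replicates at least 50% and every single replicate also reaching 50%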;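 further: dimethyl H3K27 on biotinylated H3 21-44 peptide detected by antibody; plate controls were median neutral control wells for no effect and median positive control wells for full effect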
Target sequence (Q15910 whole entry, looked up): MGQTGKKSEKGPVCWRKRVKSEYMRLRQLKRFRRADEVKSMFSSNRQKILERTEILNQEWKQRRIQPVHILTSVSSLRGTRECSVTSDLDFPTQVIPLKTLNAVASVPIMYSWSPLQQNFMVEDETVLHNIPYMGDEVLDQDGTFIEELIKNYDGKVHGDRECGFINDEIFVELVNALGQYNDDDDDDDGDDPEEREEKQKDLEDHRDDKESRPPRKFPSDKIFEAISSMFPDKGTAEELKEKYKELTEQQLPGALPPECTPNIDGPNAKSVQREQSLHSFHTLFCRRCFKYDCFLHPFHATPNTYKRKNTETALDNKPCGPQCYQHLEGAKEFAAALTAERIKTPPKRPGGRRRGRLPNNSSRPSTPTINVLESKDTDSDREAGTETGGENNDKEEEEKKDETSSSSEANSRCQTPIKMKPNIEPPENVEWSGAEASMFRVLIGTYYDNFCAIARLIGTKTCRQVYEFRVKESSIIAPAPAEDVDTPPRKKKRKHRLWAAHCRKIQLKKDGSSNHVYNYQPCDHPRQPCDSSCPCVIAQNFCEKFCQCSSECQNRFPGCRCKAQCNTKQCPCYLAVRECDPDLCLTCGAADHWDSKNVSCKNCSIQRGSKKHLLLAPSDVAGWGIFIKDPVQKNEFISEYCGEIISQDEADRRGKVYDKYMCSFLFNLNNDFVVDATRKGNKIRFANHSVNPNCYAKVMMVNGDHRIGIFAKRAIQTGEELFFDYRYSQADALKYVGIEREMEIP
An asterisk follows results filed as active. This excerpt belongs to a sample that is enriched for hits.

SMILES | PRC2 inh
C[C@H]1CN([C@@H](C)CO)C(=O)c2cccc(NC(=O)c3nc4ccccc4s3)c2O[C@@H]1CN(C)CC1CC1 | -2
C=CCOC(=O)C1=C[C@H](c2csc3ccccc23)C[C@H](OCc2ccc(CO)cc2)O1 | 59*
O=c1c(O)c(-c2ccc(O)c(O)c2)oc2cc(O)cc(O)c12 | 62*
O=C(O)CCCCCCC(=O)N/N=C/c1ccc(N(c2ccccc2)c2ccccc2)cc1 | 63*
C[C@@H]1CN([C@H](C)CO)C(=O)c2cc(C#CC(C)(C)O)cnc2O[C@H]1CN(C)C(=O)c1ccccc1F | -11
Cc1cc(Cl)c(S(=O)(=O)NC2CCCC2)cc1OCC(N)=O | 3
C=C1CC(O)C2C(=C)C(=O)OC2C2C(=C)C(OC3OC(CO)C(O)C(OC(=O)/C=C/c4ccc(O)c(O)c4)C3O)CC12 (centres undefined) | 76*
NC(=O)C1CC(=O)N(c2ccc(OCC(=O)Nc3ccccc3F)cc2)C1 (centres undefined) | -17
O=C(CNS(=O)(=O)c1ccc(Br)cc1)Nc1cccc2ccccc12 | 11
O=C(CSc1nc(-c2ccccc2)cc(=O)[nH]1)Nc1cccc(Cl)c1Cl | 47
COc1cc(O)c2c(=O)c(OC3OC(CO[C@@H]4O[C@@H](C)[C@H](O)[C@@H](O[C@@H]5O[C@@H](C)[C@H](O)[C@@H](O)[C@H]5O)[C@H]4O)C(O)C(O)C3O)c(-c3ccc(O)cc3)oc2c1 (some centres undefined) | 8
Cc1nn(Cc2ccccc2Cl)c(C)c1NC(=O)C1CC(c2ccc(Cl)cc2)=NO1 (centres undefined) | 1
CCCCN(CCCC)c1ccc(/C=N/NC(=O)c2ccccc2O)cc1 | 19
O=C(CC1(O)C(=O)Nc2ccc(F)cc21)c1ccco1 (centres undefined) | 1
O=C(COc1ccc([N+](=O)[O-])cc1)Nc1cccc(-c2nc3c(ccc4ccccc43)o2)c1 | -1
O=C(c1ccccc1)c1ccc(COC(=O)c2ccccc2NC(=O)c2ccco2)cc1 | 6
C[C@@H]1CN([C@@H](C)CO)C(=O)c2cc(-c3ccncc3)cnc2O[C@@H]1CN(C)C(=O)C1CCOCC1 | -2
COc1ccc(OCC(=O)Nc2ccccc2C(=O)Nc2ccccc2)cc1 | -6
COC(=O)C1=COC(O[C@@H]2O[C@H](CO)[C@@H](O)[C@H](O)[C@H]2O)[C@H]2[C@@H]1[C@H](OC(=O)CCc1ccc(O)cc1)C[C@]2(C)O (some centres undefined) | 2
O=C(CSc1nc2sc3c(c2c(=O)[nH]1)CCCC3)N(c1ccccc1)c1ccccc1 | 31
Nc1ncnc(NCC2CCCO2)c1[N+](=O)[O-] (centres undefined) | 5
CC(=O)N(C)C[C@H]1Oc2ncc(-c3cccnc3)cc2C(=O)N([C@@H](C)CO)C[C@@H]1C | -8
CCC(=O)Nc1ccc2c(c1)C(=O)N(C)C[C@H](OC)[C@@H](C)CN(C(=O)Cc1cccnc1)[C@H](C)CO2 | 14
CO[C@@H]1CN(C)C(=O)c2cc(NC(=O)Nc3ccccc3F)ccc2OC[C@@H](C)N(C(C)=O)C[C@H]1C | 7
COCCOC(=O)N1C(=O)[C@@]2(c3cc(C#CCNC(N)=O)ccc31)[C@H](C(=O)N1CCc3cc(OC)c(OC)cc3C1)[C@H]1C(=O)O[C@H](c3ccccc3)[C@H](c3ccccc3)N1[C@@H]2c1ccccc1OCCO | -18
SMILES | PRC2 inh
C[C@H]1CN([C@@H](C)CO)S(=O)(=O)c2ccc(C3=CCCCC3)cc2O[C@@H]1CN(C)Cc1cccc(C(=O)O)c1 | 44
COc1cc(-c2oc3cc(O)cc(O)c3c(=O)c2O[C@@H]2O[C@H](CO)[C@@H](O)[C@H](O)[C@H]2O)ccc1O[C@@H]1O[C@H](CO)[C@@H](O)[C@H](O)[C@H]1O | -9
O=C(CSc1nc(N2CCCCC2)nc(N2CCCCC2)n1)N1CCc2ccccc21 | 0
N#Cc1c(NC(=O)CSc2n[nH]c(-c3ccc(Cl)cc3Cl)n2)sc2c1CCCC2 | 52*
COCC(=O)Nc1ccc2c(c1)[C@H]1C[C@@H](CC(=O)N3CCN(C)CC3)O[C@H](CO)[C@H]1O2 | 18
CNC(=O)c1cc(Oc2ccc(NC(=O)Nc3ccc(Cl)c(C(F)(F)F)c3)cc2)ccn1 | 57*
C[C@@H]1CN([C@@H](C)CO)C(=O)c2cc(C#CC3CCCCC3)cnc2O[C@H]1CN(C)C(=O)Nc1ccccc1 | -24
O=C(N/N=C/c1ccc(-c2cccc(Cl)c2)o1)c1ccccn1 | 6
COc1cc(-c2oc3cc(O)cc(O)c3c(=O)c2OC2OC(CO)C(O)C(O)C2O)ccc1O (centres undefined) | 56*
CC(C)NC(=O)N(C)C[C@@H]1Oc2ccc(NS(=O)(=O)c3ccccc3)cc2C(=O)N([C@H](C)CO)C[C@@H]1C | 0
Cc1ccc(S(=O)(=O)N[C@H]2CC[C@@H](CCNC(=O)c3ccccc3F)O[C@@H]2CO)cc1 | -6
Clc1ccc(SCc2csc(-c3ccsc3)n2)cc1 | 63*
O=C(CN1CCOCC1)N[C@@H]1CC[C@@H](CCNC(=O)C2CCCCC2)O[C@H]1CO | -3
CCn1c(SCC(=O)Nc2ccccc2Br)nnc1-c1ccccc1O | 10

Screening data: PubChem BioAssay, Broad Institute
